# A selection: hits, their analogues and other compounds. The true share with any hit is near 1.3%.
# AmpC inh detg = blocks E. coli AmpC beta-lactamase in detergent assay; AmpC hydrolysis of nitrocefin, absorbance 480 nm, 0.01% Triton; Potency, µM (titrated, usually from 114 µM), inactives show at the highest dose activity change, negative = inhibition, usual class: inhibitors; 370,000 compounds, 0.041% hits; P00811;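 also: 0% = no-compound wells and -100% = no-enzyme wells; nearly all actives have a fitted effect of over 25% in size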
# Target sequence (P00811 whole entry, looked up): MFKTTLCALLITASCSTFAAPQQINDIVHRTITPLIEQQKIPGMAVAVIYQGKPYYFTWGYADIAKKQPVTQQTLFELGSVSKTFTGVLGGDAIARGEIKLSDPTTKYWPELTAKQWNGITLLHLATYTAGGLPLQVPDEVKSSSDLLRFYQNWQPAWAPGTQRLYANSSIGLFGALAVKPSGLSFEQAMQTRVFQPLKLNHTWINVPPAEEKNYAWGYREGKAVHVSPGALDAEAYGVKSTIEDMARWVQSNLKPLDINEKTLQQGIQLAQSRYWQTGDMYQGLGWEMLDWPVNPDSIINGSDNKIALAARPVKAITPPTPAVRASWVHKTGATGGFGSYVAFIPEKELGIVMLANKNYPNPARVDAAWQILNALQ
#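 AmpC (5.3 nM in the dispensed reagent) in 20 mM phosphate pH 7.0 with 0.01% (detergent screen) or 0.0001% Triton X-100 was preincubated with compounds for 15 min at room temperature. Nitrocefin was then added from an 800 uM solution, and hydrolysis was followed at 480 nm.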
# VACV Venus inh = inhibitors of vaccinia virus (Venus reporter); Vaccinia virus Venus reporter expression, fluorescence; Potency, µM (highest dose often 36.5 µM), for inactives: at the highest dose activity change, negative = inhibition, most hits filed as inhibitors; 330,000 compounds, 0.46% hits; calls by dose curve; tested in A549 cells; also: % is scaled to controls: 0 for no effect and ±100 for the full control effect; nearly all actives have a fitted effect of over 30% in size
# SARS PLpro yeast = inhibitors of SARS-CoV papain-like protease in yeast | S. cerevisiae expressing SARS-CoV PLpro, growth rescue | Potency, µM (highest dose often 32.9 µM), inactives show top-dose activity, positive = growth rescue, usual class: activators | 330,000 compounds, 0.19% hits; calls by dose curve; also: 0% is about no effect; nearly all actives have a fitted effect of over 55% in size
# AMA1-RON2 inh = AMA1-RON2 (P. falciparum) interaction inhibition; Potency, µM (titrated, usually from 58.2 µM), for the others: top-dose activity change, negative = inhibition, usual class: inhibitors; AlphaScreen AMA1-biotinylated RON2 peptide binding; 360,000 compounds, 0.2% hits;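 also: 0% = vehicle wells and -100% = peptide control; nearly all actives have a fitted effect of over 45% in size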
#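 AMA1 (3D7) with his tag at 25 nM final met compounds first, then biotinylated RON2 peptide at 25 nM; detection used donor plus acceptor beads, 10 µg/mL apiece, read by AlphaScreen after 30 min at room temperature.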
# AmpC inh no detg = blocks E. coli AmpC beta-lactamase in detergent-free assay; AmpC nitrocefin hydrolysis, absorbance 480 nm, 0.0001% Triton; Potency, µM (titrated, usually from 57.1 µM), for the others: at the highest dose activity change, negative = inhibition, hits mostly inhibitors; 330,000 compounds, 0.52% hits;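 also: plate controls were no compound for no effect and no enzyme for full effect; nearly all actives have a fitted effect of over 20% in size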
#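 20 mM phosphate pH 7.0 + 0.01% (detergent screen) or 0.0001% Triton X-100; 5.3 nM AmpC reagent; cpd preinc 15 min RT; nitrocefin (800 uM stock) to start; A480 q20 s × 4 min; Activity was normalised to no-enzyme and no-compound control wells.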
# Vaccinia mCherry = vaccinia inhibition (mCherry reporter); Vaccinia virus mCherry reporter infection, fluorescence; AID 720579; Potency, µM (top dose mostly 36.5 µM), for the others: top-dose activity change, negative = inhibition, hits mostly inhibitors; 310,000 compounds, 0.63% hits; calls by dose curve; tested in A549 cells; also: % is scaled to controls: 0 for no effect and ±100 for the full control effect; nearly all actives have a fitted effect of over 35% in size
# Starred values were filed as active, the others as inactive; i = inactive; ? = inconclusive; / = no result given; ! = not confirmed by another sample. Unless noted, calls follow the shape of the dose curve; as a rule, active = well fitted curve in the direction sought with a large enough effect; inconclusive = small, poorly fitted or top-dose-only effect, or another doubt; inactive = no such curve, though single readings can be large; an effect the other way counts as inactive or inconclusive. Potency is read from the fitted curve at half-maximal effect.
SMILES,AmpC inh detg,VACV Venus inh,SARS PLpro yeast,AMA1-RON2 inh,AmpC inh no detg,Vaccinia mCherry
NC(c1cccc(F)c1)c1nc(-c2ccc(Cl)cc2)cs1 (stereo not given),/,-14%,/,14%,/,13%
Cc1oc(-c2ccccc2NC(=O)c2ccccc2)nc1CNC(=O)c1c(-c2ccccc2)noc1C,/,-16%,/,/,/,-19%
NC(=O)c1c(NC(=O)CN2C(=O)CCC2=O)sc2c1CCCCC2,-2%,-9%,4%,-4%,32µM*,i
O=S(=O)(c1ccc(-c2csc(Nc3ccc(Br)cc3)n2)cc1)N1CCCC1,-9%,?,7%,0%,-29%,-28%
c1ccc2c(Nc3nnc(-c4ccncc4)s3)cccc2c1,-3%,-10%,-27%,-2%,10µM*,-22%
COc1ccc(-n2ccc(-c3sc(NCc4cc(OC)c5c(c4)OCO5)nc3C)n2)cc1,/,-10%,/,/,/,-16%
O=C1c2ccccc2C(=O)c2c1cccc2N1CCCC1,8%,-1%,-47%,13µM*,-21%,i
CCCCCNC(=O)Cc1cc(=O)[nH]c(=O)[nH]1,?,22%,4%,12%,50µM*,37%
CCCCN(CCC#N)c1ccc(/C=C/c2ccnc3ccccc23)cc1,/,-7%,/,/,/,?
Cc1cccc(NC(=O)[C@H](NC(=O)[C@@H]2Cc3ccccc3CN2)c2ccccc2)c1,4%,/,0%,31%,4%,/
C(=Cc1c[nH]c2ccccc12)c1nccc2ccccc12,/,44%,/,16%,/,?
CCNC(=O)c1cc(NC(=O)COC)cc2nc(-c3ccncc3)n(C)c12,/,-9%,/,/,/,-13%
C[C@](N)(Cc1ccc(O)c(O)c1)C(=O)O,?,-9%,3%,11µM*,?,-5%
Oc1cc2cc(-c3csc(-c4ccc(F)cc4)n3)cc3c2n1CCC3,/,-8%,/,/,/,17%
COc1cc(=O)n2c(c1C(=O)NC(C)c1ccco1)CCN(CC=C(C)C)CC2 (stereo not given),/,-11%,/,/,/,-10%
NS(=O)(=O)c1ccc(S(=O)(=O)N(CCc2ccccc2)Cc2ccccn2)cc1,-9%,/,3.5µM*,2%,-2%,/
O=C(c1cnn(-c2nccc(-c3ccco3)n2)c1C1CC1)N1CCCCC1c1cccnc1 (stereo not given),/,2%,/,/,/,0%
C=CCN(CC=C)Cc1c(O)ccc2c1oc(=O)c1ccccc12,/,-3%,/,21µM*,/,i
Cc1cc(-c2ccccc2)nc(N/N=C/c2ccc(O)cc2)n1,0%,-24%,-2%,79%,-39%,8.9µM*
COc1ccc(-c2sc3ccccc3c2-c2ccc(OCCN3CCCCC3)cc2)cc1,/,-17%,1%,?,-17%,-14%
O=c1oc2c(O)c(O)cc3c(=O)oc4c(O)c(O)cc1c4c23,?,-21%,1.4µM*,0.79µM*,-36%,-4%
CSc1nccc(-c2cc(Cl)c3c(c2)CC(CNC(=O)c2ccc(C)nc2)O3)n1 (stereo not given),/,0%,/,/,/,i
Cc1ccccc1-c1cnc(C(O)c2cccc(C)c2C)[nH]1 (stereo not given),/,-8%,/,6%,/,28%
O=c1cc(-c2ccccc2)cc(-c2ccccc2)n1O,-9%,?,-22%,92%,-38%,14µM*
CCNC(=O)C1CCN(c2nnc(C)c3c(C)n(-c4ccc(OC)cc4)nc23)CC1,15%,-3%,/,/,/,-17%
SMILES,AmpC inh detg,VACV Venus inh,SARS PLpro yeast,AMA1-RON2 inh,AmpC inh no detg,Vaccinia mCherry
CC(C)n1cnc2c(Nc3ccc(F)c(Cl)c3)nc(NCCO)nc21,?,?,-5%,-12%,0%,10µM*
O=C(Nc1nc2c(F)cc(F)cc2s1)c1ccc([N+](=O)[O-])o1,-13%,10µM*,-7%,-5%,-13%,13µM*
O=C(NC[C@@H]1CCCN2CCCC[C@H]12)c1cnn(-c2nccc(-c3ccco3)n2)c1C1CC1,/,8%,/,/,/,-7%
O=C(CN1C(=O)S/C(=C\c2ccc(-c3cc(C(=O)O)ccc3Cl)o2)C1=O)Nc1ccc2c(c1)OCO2,79µM*,/,-8%,/,-36%,/
N=c1n(CCN2CCCCC2)c2ccccc2n1CC(O)c1ccc(Cl)c(Cl)c1 (stereo not given),4%,11µM*,-3%,-6%,44%,?
Cc1cc(C(=O)Nc2ccccc2-c2nc(CNC(=O)c3cc4ccccc4cn3)c(C)o2)c(C)o1,/,7%,/,/,/,-8%
Cc1cnc(SCc2ccccn2)nc1C1CCCN(C(=O)c2noc3c2CCCC3)C1 (stereo not given),/,?,/,/,/,-16%
O=C(CCc1ccccc1)NC1(Cc2ccccc2)CCN(CCc2cccs2)C1=O (stereo not given),0%,-25%,-2%,1%,32%,-2%
CN(C)c1ccc(-c2csc(C(C)(O)c3cccc(F)c3)n2)cc1 (stereo not given),/,-27%,/,16µM*,/,-8%
CC(=O)Nc1ccccc1-c1nc(CNC(=O)c2ccc(C)cc2)c(C)o1,/,-4%,/,/,/,-5%
COCCCNC(=S)NC1CC2CCCC(C1)N2Cc1ccco1 (stereo not given),3%,-3%,3%,-10%,1.8µM*,-4%
CC(/C=N/NC(=O)c1ccc(CN2c3cccc4cccc(c34)S2(=O)=O)cc1)c1ccccc1 (stereo not given),-5%,-10%,4%,74%,-42%,-9%
O=C(CSc1nc2c([nH]c3ccccc32)c(=O)n1-c1ccc(F)cc1)NCc1ccc(F)cc1,3%,-5%,/,/,/,-11%
O=C(CSc1nc2ccccc2c(=O)n1Cc1ccco1)NCc1ccco1,-8%,-8%,3%,-6%,-46%,i
CCN1C(=O)/C(=C2\C=Cc3ccccc3N2CC)SC1=S,-1%,-4%,-3%,1.2µM*,-13%,-14%
CC1(C)S[C@@H]2[C@H](NC(=O)[C@H](N)c3ccccc3)C(=O)N2[C@H]1C(=O)O,45µM*,-15%,-15%,125%,13µM*!,-1%
NC(=S)NN=Cc1nccc2c(C(F)(F)C(F)(F)C(F)(F)F)cccc12,/,1µM*,/,125%,/,0.32µM*
COc1ccc(Cn2c(O)c(C=NCCN3CCOCC3)c(=O)[nH]c2=O)cc1,-4%,10%,-7%,21%,-19%,0%
CCCCNC(=O)c1sc2ncnc(NCC3CCCO3)c2c1C (stereo not given),/,3%,/,/,/,-7%
Cc1nc2ccccn2c1C(=O)N/N=C/c1ccc([N+](=O)[O-])o1,-8%,7.1µM*,-1%,?,-24%,?
CCCCNc1c(-c2ccc(-c3ccc(OC)cc3)c(OC)c2)nc2ccccn12,/,?,8%,-13%,2%,32µM*
O=C1NC(=O)N(Cc2ccc(F)cc2)C(=O)/C1=C\c1ccc([N+](=O)[O-])s1,-6%,47%,1%,-27%,11µM*,i
Cc1cc(C)cc(NC(=O)C(OC(=O)c2ccc(NC(=O)CC#N)cc2)c2ccccc2)c1 (stereo not given),-10%,5%,11%,10%,11µM*,-1%

# Screening results from PubChem BioAssay.
